From paper PMC7862700, “An all-to-all approach to the identification of sequence-specific readers for epigenetic DNA modifications on cytosine”

Key:
Assay in all cases: DAPPL (digital affinity profiling via proximity ligation, sequencing); 10 mM Tris-HCl pH 7.5, 50 mM NaCl, 1 mM DTT, 4% glycerol, room temperature, 30 min; GST-TFs on glutathione beads, 16-mer random dsDNA library, 0.1% formaldehyde crosslink after washing; high values mean tight binding
Conditions in all cases: protein: recombinant; tags: N-terminal GST; dsDNA, one strand shown
FEV = biological target: T1, FEV (Homo sapiens, UniProt Q99581 1-238)
T1 sequence: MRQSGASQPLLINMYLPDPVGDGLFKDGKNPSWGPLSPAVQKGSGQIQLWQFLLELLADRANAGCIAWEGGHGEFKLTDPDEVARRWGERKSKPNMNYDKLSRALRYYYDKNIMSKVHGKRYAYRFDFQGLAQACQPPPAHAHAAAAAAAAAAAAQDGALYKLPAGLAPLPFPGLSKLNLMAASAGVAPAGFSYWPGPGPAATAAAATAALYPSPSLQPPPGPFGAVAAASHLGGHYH
In short: (§1)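 Binding signal is given per hexamer as its read frequency for a factor divided by its frequency in the tag-only sample. GST-fused human transcription factors were expressed in yeast, captured on glutathione beads, barcoded with DNA and pooled with that sample, then incubated with 200 nmole of a 16-mer random double-stranded DNA library in Tris/NaCl/DTT/glycerol buffer for 30 min at room temperature. The pools were then washed, crosslinked, proximity-ligated, amplified by PCR and sequenced on an Illumina NextSeq500.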

ETV5 = ETV5 (Homo sapiens, UniProt P41161 1-510)
In short: as §1

SPIC = biological target: T2, SPIC (Homo sapiens, UniProt Q8N5J4 1-248)
T2 sequence: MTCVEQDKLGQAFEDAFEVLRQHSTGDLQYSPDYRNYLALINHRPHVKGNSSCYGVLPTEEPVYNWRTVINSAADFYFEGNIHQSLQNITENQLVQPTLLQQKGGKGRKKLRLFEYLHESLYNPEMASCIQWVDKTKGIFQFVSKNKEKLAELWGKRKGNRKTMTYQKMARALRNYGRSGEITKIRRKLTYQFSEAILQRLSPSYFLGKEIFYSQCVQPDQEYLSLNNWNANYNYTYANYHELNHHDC
In short: as §1

ELF4 = ELF4 (Homo sapiens, UniProt Q99607 1-663)
In short: as §1

ELK4 = biological target: T3, ELK4 (Homo sapiens, UniProt P28324-2 1-405)
T3 sequence: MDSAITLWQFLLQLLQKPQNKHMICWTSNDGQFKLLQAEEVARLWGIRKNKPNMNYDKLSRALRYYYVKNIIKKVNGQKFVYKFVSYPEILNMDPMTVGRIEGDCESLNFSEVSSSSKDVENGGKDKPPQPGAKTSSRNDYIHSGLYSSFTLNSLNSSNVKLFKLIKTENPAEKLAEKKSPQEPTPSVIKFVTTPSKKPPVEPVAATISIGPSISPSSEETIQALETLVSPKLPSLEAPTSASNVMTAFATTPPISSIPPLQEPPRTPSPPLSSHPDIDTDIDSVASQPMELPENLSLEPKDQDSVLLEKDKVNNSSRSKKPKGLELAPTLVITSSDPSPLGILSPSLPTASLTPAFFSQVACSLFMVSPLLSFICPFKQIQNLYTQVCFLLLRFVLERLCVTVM
In short: as §1

ETV2 = biological target: T4, ETV2 (Homo sapiens, UniProt O00321 1-342)
T4 sequence: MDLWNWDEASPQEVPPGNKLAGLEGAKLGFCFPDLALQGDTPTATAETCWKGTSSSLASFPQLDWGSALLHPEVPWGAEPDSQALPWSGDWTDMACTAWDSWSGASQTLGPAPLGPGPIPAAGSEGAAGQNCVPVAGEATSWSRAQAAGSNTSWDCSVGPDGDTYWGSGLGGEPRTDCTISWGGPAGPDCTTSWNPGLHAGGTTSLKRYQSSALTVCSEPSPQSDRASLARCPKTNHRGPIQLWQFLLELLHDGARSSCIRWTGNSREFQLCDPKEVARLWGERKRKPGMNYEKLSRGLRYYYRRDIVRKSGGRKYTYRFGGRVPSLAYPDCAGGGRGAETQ
In short: as §1

ELF3 = biological target: T5, ELF3 (Homo sapiens, UniProt P78545 1-371)
T5 sequence: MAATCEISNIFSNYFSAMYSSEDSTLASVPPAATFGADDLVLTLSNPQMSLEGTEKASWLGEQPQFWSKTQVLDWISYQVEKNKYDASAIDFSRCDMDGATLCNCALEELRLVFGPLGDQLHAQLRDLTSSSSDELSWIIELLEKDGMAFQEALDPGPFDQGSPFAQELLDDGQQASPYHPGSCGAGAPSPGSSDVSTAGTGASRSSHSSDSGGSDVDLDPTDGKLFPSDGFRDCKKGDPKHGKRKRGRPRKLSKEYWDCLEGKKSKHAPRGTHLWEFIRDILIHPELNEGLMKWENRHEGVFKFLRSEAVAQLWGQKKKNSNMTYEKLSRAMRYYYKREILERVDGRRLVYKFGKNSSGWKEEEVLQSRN
In short: as §1

ETV1 = ETV1 (Homo sapiens, UniProt P50549 1-477)
In short: as §1

ERF = biological target: T6, ERF (Homo sapiens, UniProt P50548 1-548)
T6 sequence: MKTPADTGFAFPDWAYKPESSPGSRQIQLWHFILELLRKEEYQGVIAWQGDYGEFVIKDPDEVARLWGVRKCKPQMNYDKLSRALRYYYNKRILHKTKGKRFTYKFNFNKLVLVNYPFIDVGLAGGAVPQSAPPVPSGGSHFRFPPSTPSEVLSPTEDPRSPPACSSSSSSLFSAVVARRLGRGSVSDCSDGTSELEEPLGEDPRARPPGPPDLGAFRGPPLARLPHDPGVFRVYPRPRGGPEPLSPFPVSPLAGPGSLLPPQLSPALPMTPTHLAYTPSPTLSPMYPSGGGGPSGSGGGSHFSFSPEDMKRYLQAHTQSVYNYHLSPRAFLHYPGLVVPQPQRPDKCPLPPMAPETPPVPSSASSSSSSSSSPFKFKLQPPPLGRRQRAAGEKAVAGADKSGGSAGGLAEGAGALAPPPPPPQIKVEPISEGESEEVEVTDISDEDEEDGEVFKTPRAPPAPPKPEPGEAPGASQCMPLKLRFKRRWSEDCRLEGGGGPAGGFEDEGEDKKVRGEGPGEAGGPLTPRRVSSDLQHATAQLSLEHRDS
In short: as §1

ETV3L = biological target: T7, ETV3L (Homo sapiens, UniProt Q6ZN32 1-361)
T7 sequence: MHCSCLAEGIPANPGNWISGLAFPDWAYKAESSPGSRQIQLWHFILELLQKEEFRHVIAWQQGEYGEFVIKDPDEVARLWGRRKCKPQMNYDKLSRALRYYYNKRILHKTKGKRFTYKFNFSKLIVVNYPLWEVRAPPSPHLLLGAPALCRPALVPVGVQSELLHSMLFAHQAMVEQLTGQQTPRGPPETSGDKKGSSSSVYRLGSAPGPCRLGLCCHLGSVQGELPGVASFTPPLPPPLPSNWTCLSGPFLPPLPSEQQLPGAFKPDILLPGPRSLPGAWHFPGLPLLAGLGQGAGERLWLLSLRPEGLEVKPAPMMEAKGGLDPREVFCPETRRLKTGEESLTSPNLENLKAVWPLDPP
In short: as §1

ETS2 = biological target: T8, ETS2 (Homo sapiens, UniProt P15036 1-469)
T8 sequence: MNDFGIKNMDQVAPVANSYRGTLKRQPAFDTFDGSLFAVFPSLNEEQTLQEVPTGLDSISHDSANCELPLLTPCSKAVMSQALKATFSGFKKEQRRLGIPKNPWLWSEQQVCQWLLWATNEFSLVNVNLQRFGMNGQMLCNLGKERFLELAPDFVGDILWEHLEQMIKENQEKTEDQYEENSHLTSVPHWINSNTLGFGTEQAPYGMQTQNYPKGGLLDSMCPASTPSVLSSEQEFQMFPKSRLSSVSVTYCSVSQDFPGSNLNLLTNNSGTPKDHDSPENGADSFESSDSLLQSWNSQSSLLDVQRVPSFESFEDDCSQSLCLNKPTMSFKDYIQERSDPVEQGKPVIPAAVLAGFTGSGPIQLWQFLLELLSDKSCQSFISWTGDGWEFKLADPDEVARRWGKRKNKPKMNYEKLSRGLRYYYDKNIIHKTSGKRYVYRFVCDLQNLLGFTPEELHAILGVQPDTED
In short: as §1

SPDEF = biological target: T9, SPDEF (Homo sapiens, UniProt O95238 1-335)
T9 sequence: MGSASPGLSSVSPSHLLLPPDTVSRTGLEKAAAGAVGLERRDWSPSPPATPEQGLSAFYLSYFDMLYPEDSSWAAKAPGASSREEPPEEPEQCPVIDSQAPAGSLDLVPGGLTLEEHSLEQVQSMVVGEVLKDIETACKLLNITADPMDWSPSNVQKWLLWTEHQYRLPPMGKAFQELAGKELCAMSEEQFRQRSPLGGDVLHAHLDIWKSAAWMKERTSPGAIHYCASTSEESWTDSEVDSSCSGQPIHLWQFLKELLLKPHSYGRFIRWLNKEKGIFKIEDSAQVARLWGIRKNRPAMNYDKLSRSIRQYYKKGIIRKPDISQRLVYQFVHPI
In short: as §1

ETV7 = biological target: T10, ETV7 (Homo sapiens, UniProt Q9Y603 1-341)
T10 sequence: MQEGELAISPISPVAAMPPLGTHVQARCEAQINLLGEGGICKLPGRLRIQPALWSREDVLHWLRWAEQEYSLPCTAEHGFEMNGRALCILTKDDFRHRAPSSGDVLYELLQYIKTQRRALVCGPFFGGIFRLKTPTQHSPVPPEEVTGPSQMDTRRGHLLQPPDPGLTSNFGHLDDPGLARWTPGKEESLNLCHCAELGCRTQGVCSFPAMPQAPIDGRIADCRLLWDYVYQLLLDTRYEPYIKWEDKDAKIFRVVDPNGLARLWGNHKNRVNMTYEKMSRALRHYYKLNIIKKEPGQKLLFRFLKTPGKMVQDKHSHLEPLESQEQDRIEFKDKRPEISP
In short: as §1

ELF5 = biological target: T11, ELF5 (Homo sapiens, UniProt Q9UKW6-2 1-255)
T11 sequence: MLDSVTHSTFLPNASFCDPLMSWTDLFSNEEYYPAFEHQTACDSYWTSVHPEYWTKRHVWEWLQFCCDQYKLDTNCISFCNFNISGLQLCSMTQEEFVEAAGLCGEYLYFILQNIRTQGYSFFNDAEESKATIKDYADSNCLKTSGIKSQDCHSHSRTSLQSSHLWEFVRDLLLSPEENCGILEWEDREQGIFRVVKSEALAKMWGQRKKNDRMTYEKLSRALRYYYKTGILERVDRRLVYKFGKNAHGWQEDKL
In short: as §1

ETV3 = biological target: T12, ETV3 (Homo sapiens, UniProt P41162-2 1-143)
T12 sequence: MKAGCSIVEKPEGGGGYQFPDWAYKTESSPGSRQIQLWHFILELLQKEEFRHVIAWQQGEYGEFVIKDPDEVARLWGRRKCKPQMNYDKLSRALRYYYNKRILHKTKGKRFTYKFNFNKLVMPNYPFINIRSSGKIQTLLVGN
In short: as §1

ETV6 = ETV6 (Homo sapiens, UniProt P41212 1-452)
In short: as §1

Chain of ELF4 (Q99607 whole entry): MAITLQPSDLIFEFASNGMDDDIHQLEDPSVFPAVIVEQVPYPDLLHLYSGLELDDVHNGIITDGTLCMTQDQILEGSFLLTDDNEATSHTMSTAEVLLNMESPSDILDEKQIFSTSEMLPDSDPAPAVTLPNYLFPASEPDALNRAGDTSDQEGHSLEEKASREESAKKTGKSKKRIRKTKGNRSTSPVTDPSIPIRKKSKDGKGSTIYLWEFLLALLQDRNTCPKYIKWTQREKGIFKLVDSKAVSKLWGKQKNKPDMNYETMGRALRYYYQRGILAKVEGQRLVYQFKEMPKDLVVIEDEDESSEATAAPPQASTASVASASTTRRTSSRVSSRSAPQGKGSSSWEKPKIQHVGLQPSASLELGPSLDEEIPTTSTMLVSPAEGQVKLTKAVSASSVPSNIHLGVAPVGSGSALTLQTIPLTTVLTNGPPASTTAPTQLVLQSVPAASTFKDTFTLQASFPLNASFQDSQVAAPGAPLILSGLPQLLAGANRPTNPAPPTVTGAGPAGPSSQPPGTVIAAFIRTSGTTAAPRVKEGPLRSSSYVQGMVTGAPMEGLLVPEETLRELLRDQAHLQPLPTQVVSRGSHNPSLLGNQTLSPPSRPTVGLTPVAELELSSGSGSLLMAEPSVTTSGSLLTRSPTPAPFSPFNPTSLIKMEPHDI
Chain of ETV6 (P41212 whole entry): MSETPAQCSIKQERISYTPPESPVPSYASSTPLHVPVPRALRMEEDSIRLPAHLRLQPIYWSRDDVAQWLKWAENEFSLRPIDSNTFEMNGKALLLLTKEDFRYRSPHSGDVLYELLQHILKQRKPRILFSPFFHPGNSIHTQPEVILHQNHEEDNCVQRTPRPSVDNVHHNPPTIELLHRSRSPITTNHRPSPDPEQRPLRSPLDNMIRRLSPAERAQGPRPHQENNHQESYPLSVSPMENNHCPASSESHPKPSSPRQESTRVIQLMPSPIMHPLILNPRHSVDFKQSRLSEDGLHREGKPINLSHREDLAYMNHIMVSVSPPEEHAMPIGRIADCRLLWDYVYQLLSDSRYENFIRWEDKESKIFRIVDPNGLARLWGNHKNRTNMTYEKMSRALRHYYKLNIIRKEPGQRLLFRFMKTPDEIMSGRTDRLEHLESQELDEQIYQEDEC
Chain of ETV1 (P50549 whole entry): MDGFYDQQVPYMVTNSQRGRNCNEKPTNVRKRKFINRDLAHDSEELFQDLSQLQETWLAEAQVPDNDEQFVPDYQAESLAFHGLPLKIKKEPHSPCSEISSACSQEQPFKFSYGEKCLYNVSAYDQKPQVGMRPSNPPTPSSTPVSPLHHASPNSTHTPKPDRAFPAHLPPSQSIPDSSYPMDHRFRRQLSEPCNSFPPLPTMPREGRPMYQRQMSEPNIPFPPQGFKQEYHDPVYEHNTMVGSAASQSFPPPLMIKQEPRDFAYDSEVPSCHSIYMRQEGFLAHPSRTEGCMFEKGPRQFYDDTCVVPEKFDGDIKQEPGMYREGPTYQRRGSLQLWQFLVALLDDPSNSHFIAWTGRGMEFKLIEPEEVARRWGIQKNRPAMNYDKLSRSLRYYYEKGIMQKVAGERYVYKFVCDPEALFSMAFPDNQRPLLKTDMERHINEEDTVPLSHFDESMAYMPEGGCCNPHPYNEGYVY
Chain of ETV5 (P41161 whole entry): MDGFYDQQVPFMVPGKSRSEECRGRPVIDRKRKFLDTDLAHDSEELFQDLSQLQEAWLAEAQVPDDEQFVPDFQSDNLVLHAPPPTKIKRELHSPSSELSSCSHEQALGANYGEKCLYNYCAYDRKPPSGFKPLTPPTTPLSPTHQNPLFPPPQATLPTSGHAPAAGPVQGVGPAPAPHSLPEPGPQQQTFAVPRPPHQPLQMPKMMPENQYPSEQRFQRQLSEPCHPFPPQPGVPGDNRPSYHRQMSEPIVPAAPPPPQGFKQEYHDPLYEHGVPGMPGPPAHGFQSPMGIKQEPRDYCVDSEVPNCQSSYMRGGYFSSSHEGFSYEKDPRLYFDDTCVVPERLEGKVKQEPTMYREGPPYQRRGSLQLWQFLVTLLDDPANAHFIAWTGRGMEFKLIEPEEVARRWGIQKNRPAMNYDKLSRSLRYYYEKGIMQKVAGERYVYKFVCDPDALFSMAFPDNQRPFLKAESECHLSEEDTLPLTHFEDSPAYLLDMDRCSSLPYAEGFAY

Row | Sequence | binding signal (FEV) | binding signal (ETV5) | binding signal (SPIC) | binding signal (ELF4) | binding signal (ELK4) | binding signal (ETV2) | binding signal (ELF3) | binding signal (ETV1) | binding signal (ERF) | binding signal (ETV3L) | binding signal (ETS2) | binding signal (SPDEF) | binding signal (ETV7) | binding signal (ELF5) | binding signal (ETV3) | binding signal (ETV6)
1 | AAGTGT | 1.28 fold enrichment (6-mer frequency, TF over GST control) | 1.33 fold enrichment (6-mer frequency, TF over GST control) | 1.6 fold enrichment (6-mer frequency, TF over GST control) | 1.3 fold enrichment (6-mer frequency, TF over GST control) | 1.21 fold enrichment (6-mer frequency, TF over GST control) | 1.37 fold enrichment (6-mer frequency, TF over GST control) | 1.43 fold enrichment (6-mer frequency, TF over GST control) | 1.39 fold enrichment (6-mer frequency, TF over GST control) | 1.24 fold enrichment (6-mer frequency, TF over GST control) | 1.2 fold enrichment (6-mer frequency, TF over GST control) | 1.38 fold enrichment (6-mer frequency, TF over GST control) | 1.32 fold enrichment (6-mer frequency, TF over GST control) | 1.42 fold enrichment (6-mer frequency, TF over GST control) | 1.43 fold enrichment (6-mer frequency, TF over GST control) | 1.23 fold enrichment (6-mer frequency, TF over GST control) | 1.35 fold enrichment (6-mer frequency, TF over GST control)
2 | TGCGGA | 1.19 fold enrichment (6-mer frequency, TF over GST control) | 1.47 fold enrichment (6-mer frequency, TF over GST control) | 1.44 fold enrichment (6-mer frequency, TF over GST control) | 1.24 fold enrichment (6-mer frequency, TF over GST control) | 1.13 fold enrichment (6-mer frequency, TF over GST control) | 1.37 fold enrichment (6-mer frequency, TF over GST control) | 1.74 fold enrichment (6-mer frequency, TF over GST control) | 1.37 fold enrichment (6-mer frequency, TF over GST control) | 1.14 fold enrichment (6-mer frequency, TF over GST control) | 1.3 fold enrichment (6-mer frequency, TF over GST control) | 1.35 fold enrichment (6-mer frequency, TF over GST control) | 1.38 fold enrichment (6-mer frequency, TF over GST control) | 1.22 fold enrichment (6-mer frequency, TF over GST control) | 1.46 fold enrichment (6-mer frequency, TF over GST control) | 1.54 fold enrichment (6-mer frequency, TF over GST control) | 1.34 fold enrichment (6-mer frequency, TF over GST control)
3 | TGCATC | 1.33 fold enrichment (6-mer frequency, TF over GST control) | 1.39 fold enrichment (6-mer frequency, TF over GST control) | 1.46 fold enrichment (6-mer frequency, TF over GST control) | 1.31 fold enrichment (6-mer frequency, TF over GST control) | 1.22 fold enrichment (6-mer frequency, TF over GST control) | 1.33 fold enrichment (6-mer frequency, TF over GST control) | 1.3 fold enrichment (6-mer frequency, TF over GST control) | 1.4 fold enrichment (6-mer frequency, TF over GST control) | 1.4 fold enrichment (6-mer frequency, TF over GST control) | 1.34 fold enrichment (6-mer frequency, TF over GST control) | 1.39 fold enrichment (6-mer frequency, TF over GST control) | 1.88 fold enrichment (6-mer frequency, TF over GST control) | 1.37 fold enrichment (6-mer frequency, TF over GST control) | 1.35 fold enrichment (6-mer frequency, TF over GST control) | 1.29 fold enrichment (6-mer frequency, TF over GST control) | 1.33 fold enrichment (6-mer frequency, TF over GST control)
